These results are taken from PubChem BioAssay.

Where “and” joins values, the source holds several entries; their conditions need not be identical. Equal values may be shown once. Calls of active or inactive are those of the source. Unless noted, the rule behind the calls is not given here.

A short description of experiment [1]: compounds binding Alexa647 anti-His antibody – biochemical, small-molecule microarray, 635 nm fluorescence, artefact control for SMM control protein annotation, primary screen (AID 1128).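 Note: score merges feature fluorescence with signal-to-noise for each printed compound spot.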 The conditions noted are these: higher = more signal.
For experiment [2], the system named is Human papillomavirus type 1a E7 protein (residues 1-88). Put plainly: HPV1a E7 small-molecule binders, primary screen, biochemical, small-molecule microarray, residues 1-88, 635 nm (AID 1129). The conditions noted are these: small-molecule microarray binding, fluorescence 635 nm; higher = more signal.
In experiment [3] the target is Focal adhesion kinase 1 (Homo sapiens) (UniProt Q05397). Put plainly: PTK2 protein binding on printed compound slides – biochemical, small-molecule microarray, 635/667 nm fluorescence, BSA, DTT, primary screen (AID 1130).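 Note: composite of spot emission at 667 nm and signal to noise over triplicate slides.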 The following applies: 635 nm fluorescence, higher = more signal.
The subject of experiment [4] is Fibrinogen (Alexa647-labelled). Put plainly: Alexa647-fibrinogen binding to printed small molecules – biochemical, small-molecule microarray, 635/667 nm fluorescence, artefact control for SMM control-protein annotation, profiling panel (AID 1131).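 Note: z-score merges 667 nm fluorescence with per-spot signal-to-noise over triplicate slides.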 The following applies: fibrinogen-A647 binding fluorescence, higher = more signal.
For experiment [5], the target named is Follistatin (Homo sapiens) (UniProt P19883). Kind of experiment: FST protein binding to printed compounds – biochemical, small-molecule microarray, 635/667 nm fluorescence, primary screen (AID 1132). The following applies: 635 nm fluorescence, higher = more signal.
Experiment [6] concerns the target Fibroblast growth factor 2 (Homo sapiens) (UniProt P09038). Put plainly: basic fibroblast growth factor binding to printed compounds – biochemical, small-molecule microarray, 635/667 nm fluorescence, primary screen (AID 1133). The conditions noted are these: FGF2, fluorescence 635/667, higher = more signal.
The nature of experiment [7]: JC-1 mitochondrial potential readout, lung cancer cells – cell-based, A549, JC-1 fluorescence, basal, 24 h, 100 nL, profiling panel (AID 1138).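 Note: A549 lung adenocarcinoma cells under basal conditions with no added stimulus; test concentration not given here.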 The conditions noted are these: higher = more signal.
A further experiment has as its system Lefty1. Kind of experiment: Lefty1 protein binding to printed compounds – biochemical, small-molecule microarray, 635/667 nm fluorescence, primary screen (AID 1139). The conditions noted are these: fluorescence 635/667, higher = more signal.
Experiment [8] relates to wheat germ agglutinin (Triticum aestivum), Alexa647-labelled. Put plainly: Alexa647-WGA lectin binding to printed small molecules – biochemical, small-molecule microarray, 635/667 nm fluorescence, artefact control for SMM control-protein annotation, profiling panel (AID 1140).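 Note: score merges 667 nm feature emission with signal to noise over triplicate slides.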 The following applies: WGA-A647 binding, 635 nm fluorescence, higher = more signal.
Experiment [9] concerns the target Luciferin 4-monooxygenase (Photinus pyralis) (UniProt P08659). Put plainly: inhibition of purified Photinus pyralis luciferase – biochemical, luminescence, purified enzyme, 2006 set, primary screen (AID 1141).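 Note: cell-free assay with purified firefly luciferase at 100 ng per well in PBS; test concentration not given here.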 The conditions noted are these: purified firefly luciferase, SteadyGlo luminescence, 30 min; higher = more signal, called active from +8 up or from −8 down.

The subject of experiment [10] is Wnt5a (protein binding on small-molecule microarray). Kind of experiment: small molecules binding Wnt5a protein – biophysical, small-molecule microarray, 635/667 nm fluorescence, primary screen (AID 1142).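 Note: fluorescence read at 667 nm with signal to noise per printed feature.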 The following applies: 635 nm fluorescence, higher = more signal.
Experiment [11] in a line: ATP-based viability of Huh7 replicon cells – cell-based, CellTiter-Glo luminescence, basal, 48 h, cytotoxicity control for HCV replication inhibitor project, primary screen (AID 1143).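 Note: Huh7 hepatoma cells carrying a hepatitis C replication reporter with no stimulus; test concentration not given here.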 The conditions noted are these: higher = more signal, called active from +8 up or from −8 down. (In general: Replicon systems follow genome replication, usually without infectious particles.)

A short description of experiment [12]: Pseudomonas biofilm growth suppression – PAO1 strain, BacTiter-Glo luminescence, LB-PBS, primary screen (AID 1144). The conditions noted are these: P. aeruginosa PAO1 biofilm, 12 h, higher = more signal.
A short description of experiment [13]: basal CRE-LacZ reporter activity in PC12 – cell-based, unstimulated, primary screen (AID 1145). The conditions noted are these: no forskolin, luminescence, 4.5 h, higher = more signal, called active from +8 up or from −8 down.
Experiment [14] can be described thus: forskolin-driven CRE-LacZ activity in PC12 – cell-based, CRE-LacZ reporter, forskolin-stimulated, primary screen (AID 1146).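 Note: PC12 cells with 6xCRE LacZ reporter stimulated by forskolin 10 µM; beta-galactosidase reporter signal reflecting CREB driven transcription.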 The conditions noted are these: luminescence, 4.5 h, higher = more signal, called active from +8 up or from −8 down.
The target in experiment [15] is Streptavidin (Streptomyces avidinii) (UniProt P22629). Kind of experiment: compounds binding control protein streptavidin – biophysical, small-molecule microarray, 635/667 nm fluorescence, artefact control for SMM compound annotation, primary screen (AID 1147).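 Note: signal reflects streptavidin binding to arrayed compounds as a control protein.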 The following applies: higher = more signal.
Experiment [16] is described as follows: probe aInhba binding on compound microarray – biochemical, small-molecule microarray, 635/667 nm fluorescence, primary screen (AID 1148).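 Note: score merges 667nm spot fluorescence with signal-to-noise for antibody binding to printed compounds.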 The following applies: higher = more signal.
Experiment [17] addresses Torsin-1A (Homo sapiens) (UniProt O14656). Put plainly: TOR1A wild-type binding on microarray – cell lysate, small-molecule microarray, lysate, 635/667 nm, primary screen (AID 1149). The following applies: COS7 hTOR1A-WT lysate, 635 nm fluorescence, higher = more signal.
For experiment [18] the target is unchanged. Kind of experiment: torsin A mutant lysate binding on microarrays – cell lysate, small-molecule microarray, COS7 lysate, 635/667 nm fluorescence, primary screen (AID 1150).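 Note: score pools 667 nm emission and signal to noise measuring lysate protein binding.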 The conditions noted are these: COS7 hTOR1A mutant lysate, 635 nm fluorescence, higher = more signal.
Experiment [19] relates to Sonic hedgehog protein (Shh). Kind of experiment: Sonic hedgehog microarray binding compounds – biochemical, small-molecule microarray, 635/667 nm fluorescence, primary screen (AID 1151).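 Note: Shh protein binding to compounds spotted on small-molecule microarray slides; score combines spot fluorescence intensity with signal-to-noise across triplicate slides.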 The following applies: 635 nm fluorescence, higher = more signal.

Sequence of Luciferin 4-monooxygenase (Photinus pyralis) (P08659 whole entry, looked up): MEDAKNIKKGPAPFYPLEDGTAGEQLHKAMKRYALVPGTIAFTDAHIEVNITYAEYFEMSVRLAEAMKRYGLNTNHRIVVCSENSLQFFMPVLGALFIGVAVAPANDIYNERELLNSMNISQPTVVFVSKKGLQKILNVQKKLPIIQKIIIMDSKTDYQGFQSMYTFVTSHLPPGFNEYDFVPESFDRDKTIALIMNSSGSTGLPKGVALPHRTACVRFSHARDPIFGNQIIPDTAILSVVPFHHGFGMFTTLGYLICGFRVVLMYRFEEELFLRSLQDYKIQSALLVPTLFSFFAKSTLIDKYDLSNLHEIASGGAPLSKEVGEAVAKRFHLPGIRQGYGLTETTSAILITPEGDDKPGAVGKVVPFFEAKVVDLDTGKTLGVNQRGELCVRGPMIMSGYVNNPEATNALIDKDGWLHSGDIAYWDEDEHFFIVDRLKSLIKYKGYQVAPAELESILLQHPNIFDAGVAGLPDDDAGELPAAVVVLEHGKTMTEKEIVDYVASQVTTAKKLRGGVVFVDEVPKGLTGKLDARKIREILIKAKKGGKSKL
Sequence of Follistatin (Homo sapiens) (P19883 whole entry, looked up): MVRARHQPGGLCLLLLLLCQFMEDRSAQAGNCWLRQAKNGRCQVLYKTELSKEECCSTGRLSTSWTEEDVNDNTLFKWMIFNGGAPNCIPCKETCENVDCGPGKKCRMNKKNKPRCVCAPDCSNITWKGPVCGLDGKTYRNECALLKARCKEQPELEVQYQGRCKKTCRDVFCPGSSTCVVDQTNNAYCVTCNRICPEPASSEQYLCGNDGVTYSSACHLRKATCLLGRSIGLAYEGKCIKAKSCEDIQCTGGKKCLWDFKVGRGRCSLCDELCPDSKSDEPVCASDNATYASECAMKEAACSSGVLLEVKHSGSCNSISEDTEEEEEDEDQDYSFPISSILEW
Sequence of Torsin-1A (Homo sapiens) (O14656 whole entry, looked up): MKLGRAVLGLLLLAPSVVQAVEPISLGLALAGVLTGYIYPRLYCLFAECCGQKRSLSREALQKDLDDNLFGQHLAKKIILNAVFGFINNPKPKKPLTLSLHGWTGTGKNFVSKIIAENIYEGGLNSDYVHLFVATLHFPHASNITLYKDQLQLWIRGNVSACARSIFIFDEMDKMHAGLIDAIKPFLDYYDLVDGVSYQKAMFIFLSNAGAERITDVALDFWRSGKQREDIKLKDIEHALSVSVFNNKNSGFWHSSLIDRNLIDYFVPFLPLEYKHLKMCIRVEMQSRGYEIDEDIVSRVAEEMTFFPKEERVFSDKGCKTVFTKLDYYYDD
Sequence of Fibroblast growth factor 2 (Homo sapiens) (P09038 whole entry, looked up): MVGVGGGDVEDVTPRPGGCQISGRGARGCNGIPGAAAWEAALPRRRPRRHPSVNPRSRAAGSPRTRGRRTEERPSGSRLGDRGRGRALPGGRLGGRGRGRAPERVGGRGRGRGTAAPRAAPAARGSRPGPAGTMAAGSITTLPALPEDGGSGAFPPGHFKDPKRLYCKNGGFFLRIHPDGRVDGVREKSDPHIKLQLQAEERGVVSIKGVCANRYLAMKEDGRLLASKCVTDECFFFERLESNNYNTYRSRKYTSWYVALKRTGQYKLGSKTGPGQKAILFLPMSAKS
Sequence of Focal adhesion kinase 1 (Homo sapiens) (Q05397 whole entry, looked up): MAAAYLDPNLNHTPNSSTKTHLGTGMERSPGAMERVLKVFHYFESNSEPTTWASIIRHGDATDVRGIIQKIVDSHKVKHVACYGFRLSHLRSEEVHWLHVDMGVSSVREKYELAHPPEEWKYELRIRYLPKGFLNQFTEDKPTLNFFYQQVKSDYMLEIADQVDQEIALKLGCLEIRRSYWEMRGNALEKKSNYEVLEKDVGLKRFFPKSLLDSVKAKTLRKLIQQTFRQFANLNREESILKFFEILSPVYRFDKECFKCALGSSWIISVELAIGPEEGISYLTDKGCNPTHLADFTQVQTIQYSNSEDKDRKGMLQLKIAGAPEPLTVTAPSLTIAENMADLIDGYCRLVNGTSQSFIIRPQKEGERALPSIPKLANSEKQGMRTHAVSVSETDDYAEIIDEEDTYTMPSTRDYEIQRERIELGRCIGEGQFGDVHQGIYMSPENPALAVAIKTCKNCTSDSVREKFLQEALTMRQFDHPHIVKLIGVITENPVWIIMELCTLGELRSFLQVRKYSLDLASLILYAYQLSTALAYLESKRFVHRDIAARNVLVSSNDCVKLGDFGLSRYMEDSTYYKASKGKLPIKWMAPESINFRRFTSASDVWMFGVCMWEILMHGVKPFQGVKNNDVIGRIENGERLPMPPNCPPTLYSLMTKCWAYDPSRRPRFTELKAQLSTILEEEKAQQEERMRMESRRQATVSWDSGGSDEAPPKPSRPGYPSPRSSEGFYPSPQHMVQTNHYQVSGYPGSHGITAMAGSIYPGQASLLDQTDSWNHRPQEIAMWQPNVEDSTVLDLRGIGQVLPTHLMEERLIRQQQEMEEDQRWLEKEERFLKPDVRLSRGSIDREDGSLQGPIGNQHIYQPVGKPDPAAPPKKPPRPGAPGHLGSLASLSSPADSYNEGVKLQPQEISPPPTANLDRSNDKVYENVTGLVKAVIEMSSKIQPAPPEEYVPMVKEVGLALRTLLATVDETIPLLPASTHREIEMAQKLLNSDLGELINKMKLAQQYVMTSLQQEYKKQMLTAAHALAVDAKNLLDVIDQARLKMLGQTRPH
Sequence of Streptavidin (Streptomyces avidinii) (P22629 whole entry, looked up): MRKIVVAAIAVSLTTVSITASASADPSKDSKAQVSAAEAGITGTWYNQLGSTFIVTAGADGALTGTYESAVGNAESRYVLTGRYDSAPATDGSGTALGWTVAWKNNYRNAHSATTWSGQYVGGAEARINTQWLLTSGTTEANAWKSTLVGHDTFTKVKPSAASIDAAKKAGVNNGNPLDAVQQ

For the molecule `COC(=O)C1=C(C)N(Cc2ccccc2)[C@]23O[C@](C(=O)OC)(C(=O)N2[C@@H]1c1ccccc1)[C@H]1C(=O)N(C)C(=O)[C@H]13`, the composite z-score is 0.561 and 1.01 in [1]; 1.12 and 0.878 in experiment [2]; -0.178 and -0.0654 in experiment [3]; 0.938 and 0.0407 in experiment [4]; 0.368 and 0.409 in [5]; 0.219 and 0.4 in experiment [6]. The composite z-score in the experiment on Lefty1 is 0.817 and 1.17; in experiment [8] it was 0.638 and 0.366; in experiment [10] it was 0.0757 and 0.142; in experiment [15], 0.412 and 0.0225; in [16], -0.278 and -0.179; in the experiment with Torsin-1A (Homo sapiens) [17] it was 0.314 and 0.263. Further, the composite z-score was 0.691 and 0.524 in the experiment with Torsin-1A (Homo sapiens) [18]; 0.548 and 0.736 in [19]. In addition, the z-score in experiment [7] is -0.993 and 1.4; in experiment [9], -0.576 (inactive) and -1.35 (inactive); in experiment [11], -1.01 (inactive) and -1.34 (inactive); in experiment [12], 0.225 (inactive); in experiment [13], 3.17 (inactive) and 0.019 (inactive); in experiment [14], -0.735 (inactive) and -1.7 (inactive).
Consider `COC(=O)C1=C(C)N(Cc2ccccc2)C2=C(C(=O)c3ccccc3)[C@H](c3ccccc3)[C@@](O)(C(=O)OC)C(=O)N2[C@@H]1c1ccccc1`, for which the composite z-score in experiment [1] is 0.326 and -0.476; in [2] it was 0.477 and 0.778; in experiment [3] it was 0.0825 and 1.11; in experiment [4], 0.435 and -0.0657; in experiment [5], 0.526 and 0.424; in experiment [6] it was 0.442 and 0.433. Moreover, the composite z-score was 0.571 and 0.636 in the experiment on Lefty1; 0.419 and -0.0152 in [8]; 0.0925 and 0.179 in experiment [10]; 0.077 and -0.118 in experiment [15]; 0.0173 and -0.224 in [16]; 0.0486 and 0.0903 in the experiment with Torsin-1A (Homo sapiens) [17]. The composite z-score with Torsin-1A (Homo sapiens) [18] is 0.483 and -0.0314; in experiment [19] it was 0.557 and 0.757. For the same molecule, the z-score in experiment [7] was 0.722 and 0.241; in [9] it was -1.49 (inactive) and -0.0191 (inactive); in experiment [11] it was -2.35 (inactive) and 0.428 (inactive); in experiment [12] it was -1.1 (inactive) and -0.472 (inactive); in experiment [13] it was 3.09 (inactive) and -0.989 (inactive); in experiment [14], 0.415 (inactive) and -1.18 (inactive).
On to `O=C1C[C@]2(c3ccc([N+](=O)[O-])cc3)C(=O)N(Cc3ccccc3)c3cc(CO)ccc3[C@H]2N1C1CCCCC1`, for which the composite z-score in [1] was 0.0501 and 1.06; in experiment [2], 0.905 and 0.134; in experiment [3], 0.152 and 0.0229; in experiment [4], -0.437 and -0.106; in experiment [5], 0.585 and 1.41; in [6], 0.368 and 1.02. Moreover, the composite z-score in the experiment on Lefty1 is 0.507 and 0.482; in experiment [8], -0.329 and 0.59; in [10] it was 0.0771 and 0.551; in experiment [15] it was -0.286 and -0.157; in experiment [16], -0.249 and 0.163; with Torsin-1A (Homo sapiens) [17] it was 0.251 and 0.0218. Besides, the composite z-score with Torsin-1A (Homo sapiens) [18] is 0.22 and -0.0773; in experiment [19], 0.837 and 1.22. The z-score in experiment [7] was -0.38 and 0.277; in experiment [9] it was 0.302 (inactive) and -0.537 (inactive); in experiment [11], 0.282 (inactive) and -5.67 (inactive); in experiment [12], -0.19 (inactive) and -0.334 (inactive); in experiment [13], -0.348 (inactive) and -0.152 (inactive); in [14], 1.03 (inactive) and -0.885 (inactive).
In the case of `CCOC(=O)c1ccc(NC(=O)O[C@H]2[C@H](OC(=O)Nc3ccccc3)[C@H](OC(=O)Nc3ccccc3)[C@@H](OC)O[C@@H]2CO)cc1`, the composite z-score in experiment [1] is 1.27 and 1.9; in experiment [2] it was 1.21 and 1.23; in experiment [3] it was 0.495 and 1.09; in experiment [4] it was 0.982 and 0.709; in experiment [5] it was 1.27 and 1.31; in [6], 1.19 and 0.806. For the same molecule, the composite z-score in the experiment on Lefty1 is 0.551 and 1.15; in [8], 0.96 and 1.22; in [10], 0.679 and 0.445; in [15] it was 1.06 and 0.79; in experiment [16] it was 0.189 and 0.232; with Torsin-1A (Homo sapiens) [17], 0.147 and 0.386. For the same molecule, the composite z-score in the experiment with Torsin-1A (Homo sapiens) [18] was 0.592 and 0.568; in experiment [19], 1.17 and 1.63. Besides, the z-score was -0.469 and -0.781 in [7]; 0.197 (inactive) and -0.2 (inactive) in experiment [9]; -4.37 (inactive) and -5.71 (inactive) in experiment [11]; 0.44 (inactive) and -0.118 (inactive) in experiment [12]; -0.0484 (inactive) and 0.596 (inactive) in [13]; 0.359 (inactive) and -1.63 (inactive) in experiment [14].
